Where “and” joins values, the source holds several entries; their conditions need not be identical. Equal values may be shown once. Calls of active or inactive are those of the source. Rule for the calls: active = hit-call score of the fitted dose curve at least 0.9, where 1 is the maximum; inactive = score below 0.9.
Read-out: Collagen IV, COL4A1 (gene 1282)
Assay: BSK_MyoF_CollagenIV: BioMAP Diversity Plus: MyoF Assay for Collagen IV Biomarker Activity (AID 2284247)
Settings: primary human lung fibroblasts
Protocol: BSK_MyoF is a cell-based, multiplexed-readout assay that uses lung fibroblasts, […], with measurements taken at 24 hours after chemical dosing in a microplate: 96-well plate.BSK_MyoF_CollagenIV is an assay component measured in the BSK_MyoF assay. It measures Collagen IV antibody related to regulation of gene expression using ELISA technology.Data from the assay component BSK_MyoF_CollagenIV was analyzed at the endpoint, BSK_MyoF_CollagenIV, in the positive analysis fitting direction relative to DMSO as the negative control and baseline of activity. Using a type of binding reporter, gain or loss-of-signal activity can be used to understand protein changes. To generalize the intended target to other relatable targets, this assay endpoint is annotated to the 'cell adhesion molecules' intended target family, where the subfamily is 'collagen'.
The levels of cell surface (or secreted, indicated by the prefix "s") biomarker endpoints were measured by ELISA. Overt cytotoxicity to cells in confluent adherent cultures (all systems other than the BT system) was assessed by measuring total protein levels using sulforhodamine B (SRB) staining in parallel cultures at the time of biomarker measurements, indicated as SRB endpoints. For proliferation assays for adherent cell types, individual cell types are cultured at sub-confluence and relative cell numbers quantified by SRB staining at time points optimized for each system (48 h: 3C and CASM3C systems; 72 h: BT and HDF3CGF systems; 96 h: SAg system). SRB was performed by staining cells with 0.1% SRB after fixation with 10% TCA and reading wells at 560 nm.Viability and proliferation of PBMC (T cells) was quantified by Alamar Blue reduction for the SAg and BT systems. For PBMC viability (referred to as PBMC Cytotoxicity within the assay endpoint names), cells were plated (75,000/well in a 96-well plate) and then chemical samples added for 1 h before addition of activators, SEB and TSST-1 (20 ng/mL final concentration each). Cells were incubated for 90 h. Then, Alamar Blue (20 uL/well) (Invitrogen, Cat DAL1100) was added for 6 h, and the plates were read with a fluorescence microplate reader at 546/580 nm (excitation/emission). For PBMC proliferation, cells were plated and activated as above but incubated for only 16 h prior to addition of Alamar Blue. Plates were read after 6 h.

SMILES	outcome	AC50
O=[N+]([O-])c1ccc2c3c(cccc13)CC2	inactive	
COP(=S)(OC)Oc1cc(Cl)c(Cl)cc1Cl	inactive	
BrCCBr	inactive	
COP(=S)(OC)Oc1ccc(S(=O)(=O)N(C)C)cc1	inactive	
O=C(O)CCC(F)(C(F)(F)F)C(F)(F)F	inactive	
CCCCC(CC)CO[N+](=O)[O-] (stereo unspecified)	inactive	
Oc1c(I)cc(I)cc1I		4.34 µM (active)
COc1cc(OC)nc(NC(=O)NS(=O)(=O)c2ncccc2C(=O)N(C)C)n1	inactive	
COP(=S)(OC)Oc1c(Cl)cc(C)cc1Cl	inactive	
O=C(OC1CCCCC1)c1ccccc1C(=O)OC1CCCCC1	inactive	
Nc1ncc([N+](=O)[O-])s1	inactive	
CCSC(C)CC1CC(=O)C(C(CC)=NOC/C=C/Cl)=C(O)C1 (stereo unspecified)	inactive	
O=Cc1cccc(Oc2ccccc2)c1	inactive	
CCNc1nc(NC(C)(C)C)nc(SC)n1	inactive	
CC(C)CCCCCCOC(=O)c1ccccc1C(=O)OCCCCCCC(C)C	inactive	
O=C(O)C(F)(F)C(F)(F)C(F)(F)C(F)(F)C(F)(F)C(F)(F)F	inactive	
CCOP(=S)(OCC)SCCS(=O)(=O)CC	inactive	
Oc1ccc(-c2ccccc2)cc1	inactive	

SMILES	outcome	AC50
CC(=O)C(Cl)C(=O)N(C)C (stereo unspecified)	inactive	
ClC(Cl)=C(Cl)C(Cl)=C(Cl)Cl	inactive	
Nc1ccc(-c2ccc(N)c(Cl)c2)cc1Cl	inactive	
O=S(=O)(c1ccc(Cl)cc1)c1ccc(Cl)cc1	inactive	
ClC1=C(Cl)[C@]2(Cl)[C@H]3[C@H]([C@H]4C=C[C@H]3C4)[C@@]1(Cl)C2(Cl)Cl	inactive	
COC[C@H](C)N(C(=O)CCl)c1c(C)csc1C	inactive	
C(=NC1CCCCC1)=NC1CCCCC1		12.4 µM (active)
CCCCCCCCC(=O)NCc1ccc(O)c(OC)c1	inactive	
CCOP(=S)(OCC)Oc1ccc(S(C)=O)cc1 (stereo unspecified)	inactive	
CC1(C)Cc2cccc(O)c2O1	inactive	
CC(C)c1ccc(CO)cc1	inactive	
COP(=S)(OC)Oc1ccc(Sc2ccc(OP(=S)(OC)OC)cc2)cc1	inactive	
O=C(O)C(F)(F)C(F)(F)C(F)(F)C(F)(F)C(F)(F)C(F)(F)C(F)(F)C(F)(F)C(F)(F)C(F)(F)F		816 nM (active) and 843 nM (active)
NC(=S)Nc1ccccc1	inactive	
OCc1ccco1	inactive	
Nc1cccc2ccccc12	inactive	
CCOC(=O)/C=C(C)/C=C/C[C@@H](C)CCCC(C)C		7.11 µM (active)
COC(=O)c1sccc1S(=O)(=O)NC(=O)Nc1nc(C)nc(OC)n1	inactive	

Source: PubChem BioAssay (EPA / NIEHS)
